These results are taken from PubChem BioAssay (NCATS).

For experiment [1], the system named is W2. Put plainly: qHTS profiling for inhibitors of Plasmodium falciparum proliferation (AID 504749). Also: nearly all actives have a fitted effect of over 60% in size. Also: potency is read from the fitted curve at half-maximal effect. Conditions: P. falciparum in erythrocytes, SYBR Green DNA, 72 h; series mostly up to 28.7 µM. The method, boiled down:
(§1)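 Readout was DNA-dye fluorescence from lysed cultures, ex 485/em 535 nm. Parasitized red cells had grown 72 h with compound; data scaled between 0.29 uM artemisinin and DMSO wells and corrected using vehicle-only plates.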

Experiment [2] relates to CRL-7250. Put plainly: Cytotoxic Profiling of Annotated Libraries Using Quantitative High-Throughput Screening (AID 1296008). Also: nearly all actives have a fitted effect of over 60% in size. Also: potency is read from the fitted curve at half-maximal effect. As to max response: % is scaled to controls: 0 for no effect and ±100 for the full control effect. Particulars: Five cell lines viability, CellTiter-Glo ATP luminescence, 48-72 h; max response: hits give low values. Put shortly: (§2)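 Cells exposed to compounds for 48 or 72 hr at 37 degrees Celsius. Viability read as ATP-coupled luminescence with CellTiter-Glo after 10 min at room temperature.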

The test system of experiment [3] is HEK293. Described as above. Particulars: Five cell lines viability, CellTiter-Glo ATP luminescence, 48-72 h; max response: hits give low values. The method, boiled down:
as §2

Experiment [4] deals with HaCat. The experiment is described as above. Conditions: Five cell lines viability, CellTiter-Glo ATP luminescence, 48-72 h; max response: hits give low values. The method, boiled down: as §2
Experiment [5] has as its system KB-3-1. The experiment is described as above. Conditions: Five cell lines viability, CellTiter-Glo ATP luminescence, 48-72 h; max response: hits give low values. The method, boiled down: as §2
The subject of experiment [6] is NIH3T3. The experiment is described as above. Particulars: Five cell lines viability, CellTiter-Glo ATP luminescence, 48-72 h; max response: hits give low values. Put shortly:
as §2

In experiment [7] the test system is HEK293T. Put plainly: qHTS assay to identify novel small-molecules to repurpose for Merkel cell carcinoma treatment (AID 1296009). Also: nearly all actives have a fitted effect of over 60% in size. Also: potency is read from the fitted curve at half-maximal effect. As to activity change, negative = cytotoxicity: % is scaled to controls: 0 for no effect and ±100 for the full control effect. Conditions: MCC and control cell lines, CellTiter-Glo viability, 72 h; at 44.8 µM (top of the series) unless noted. Put shortly:
(§3)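 Cells were incubated with compound for 72 hr at 37 degree celsius before CellTiter-Glo addition. Luminescence was normalized with no-cell wells as full cytotoxicity and DMSO as baseline.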

Experiment [8] relates to MCC-13. The experiment is described as above. Particulars: MCC and control cell lines, CellTiter-Glo viability, 72 h; series mostly up to 46 µM. Put shortly: as §3
The subject of experiment [9] is MCC-26. Described as above. Conditions: MCC and control cell lines, CellTiter-Glo viability, 72 h; series mostly up to 46 µM. Put shortly: as §3
For experiment [10], the system named is UISO. The description is as above. Particulars: MCC and control cell lines, CellTiter-Glo viability, 72 h; series mostly up to 46 µM. The method, boiled down: as §3
Experiment [11] deals with C33A. In words: Primary qHTS to identify gynecologic anti-cancer compounds using libraries of approved drugs and bioactive compounds (AID 1345084). Also: % is scaled to controls: 0 for no effect and ±100 for the full control effect; nearly all actives have a fitted effect of over 55% in size. Conditions: Gynecologic cancer cell panel viability, ATPlite luminescence, 48 h; series mostly up to 57.5 µM. The method, boiled down: (§4)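 Five-point cytotoxicity, 48 h drug exposure at 37 C, 5% CO2, on cells seeded 16 h beforehand. ATP content read by ATPlite luminescence.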

Experiment [12] concerns CAOV3. The experiment is described as above. Conditions: Gynecologic cancer cell panel viability, ATPlite luminescence, 48 h; series mostly up to 57.5 µM. The method, boiled down:
as §4

Experiment [13] has as its system CASKI. The experiment is described as above. Particulars: Gynecologic cancer cell panel viability, ATPlite luminescence, 48 h; series mostly up to 57.5 µM. The method, boiled down:
as §4

The subject of experiment [14] is TAB165. Put plainly: qHTS profiling for inhibitors of Plasmodium falciparum proliferation (AID 504749). Also: nearly all actives have a fitted effect of over 60% in size. Also: potency is read from the fitted curve at half-maximal effect. Particulars: P. falciparum in erythrocytes, SYBR Green DNA, 72 h; series mostly up to 28.7 µM. Put shortly:
as §1

The test system of experiment [15] is MKL-2. In words: qHTS assay to identify novel small-molecules to repurpose for Merkel cell carcinoma treatment (AID 1296009). Also: nearly all actives have a fitted effect of over 60% in size. Also: potency is read from the fitted curve at half-maximal effect. As to activity change, negative = cytotoxicity: % is scaled to controls: 0 for no effect and ±100 for the full control effect. Conditions: MCC and control cell lines, CellTiter-Glo viability, 72 h; series mostly up to 46 µM. Put shortly: as §3
In experiment [16] the test system is MKL-1. Described as above. Conditions: MCC and control cell lines, CellTiter-Glo viability, 72 h; series mostly up to 46 µM. The method, boiled down:
as §3

Experiment [17] deals with WaGa. The description is as above. Conditions: MCC and control cell lines, CellTiter-Glo viability, 72 h; series mostly up to 46 µM. The method, boiled down:
as §3

Experiment [18] relates to Es-2. In words: Primary qHTS to identify gynecologic anti-cancer compounds using libraries of approved drugs and bioactive compounds (AID 1345084). Also: % is scaled to controls: 0 for no effect and ±100 for the full control effect; nearly all actives have a fitted effect of over 55% in size. Conditions: Gynecologic cancer cell panel viability, ATPlite luminescence, 48 h; series mostly up to 57.5 µM. The method, boiled down:
as §4

Experiment [19] deals with NIH3T3. Put plainly: qHTS assay to identify novel small-molecules to repurpose for Merkel cell carcinoma treatment (AID 1296009). Also: nearly all actives have a fitted effect of over 60% in size. Also: potency is read from the fitted curve at half-maximal effect. As to activity change, negative = cytotoxicity: % is scaled to controls: 0 for no effect and ±100 for the full control effect. Particulars: MCC and control cell lines, CellTiter-Glo viability, 72 h; at 44.8 µM (top of the series) unless noted. The method, boiled down: as §3

Molecules are shown by their SMILES. Values joined by “and” are separate entries in the source; they are usually repeats but may differ in a detail not shown here. Equal values may be shown once. Results filed as inconclusive are left out. Unmarked numbers belong to inactive results. Active and inactive are the calls of the source. Calls follow the shape of the dose curve; as a rule, active = well fitted curve in the direction sought with a large enough effect; inconclusive = small, poorly fitted or top-dose-only effect, or another doubt; inactive = no such curve, though single readings can be large; an effect the other way counts as inactive or inconclusive. Numbered stars: 1 amine (or outer) side, 2 acyl side, 3 side chain; on linkers, the order of the positions; unused ones are H or OH. Bridge positions count the residues as written; N and C are the ends. Square brackets hold non-standard residues; d marks the D form. Peptide text beside a SMILES is read from it. I, II: the chains in the order shown. Actinocin(9to1) = Cc1c2oc3c(C)ccc(C(=O)[*:1])c3nc-2c(C(=O)[*:2])c(N)c1=O; NMeV = CN[C@H](C(=O)O)C(C)C; Sar = CNCC(=O)O

Turning to `CCOC(=O)COc1ccc2c(C)c(CCN(CC)CC)c(=O)oc2c1Cl`, the Potency result in [1], in experiment [8], in experiment [9], in [10], in experiment [11] and in experiment [12] was “inactive” in each case. Further, the Potency entry in experiment [13] is “inactive”. In addition, the Potency in experiment [2] is 29900 nM (active). In addition, the molecule was called inactive in [3] and in [7]. Further, the values for the max response in [4], in experiment [5] and in [6] were -12.1%, 7.91% and 1.29%, respectively.
On to `Cc1c2oc3c(C)ccc(C(=O)N[C@@H]4C(=O)N[C@H](C(C)C)C(=O)N5CCC[C@H]5C(=O)N(C)CC(=O)N(C)[C@@H](C(C)C)C(=O)O[C@@H]4C)c3nc-2c(C(=O)N[C@@H]2C(=O)N[C@H](C(C)C)C(=O)N3CCC[C@H]3C(=O)N(C)CC(=O)N(C)[C@@H](C(C)C)C(=O)O[C@@H]2C)c(N)c1=O` (I: T[dV]P[Sar][NMeV] / II: T[dV]P[Sar][NMeV]; ester I:1-I:C, II:1-II:C; linker I:N-II:N via Actinocin(9to1)), for which the Potency in experiment [14] was 4.5 nM (active); in [1], 5.4 nM (active); in [2], 4.2 nM (active); in experiment [3] it was 2.1 nM (active); in [4] it was 18.8 nM (active); in experiment [5], 20.6 nM (active). Also, the Potency in experiment [8] was 33.5 nM (active); in experiment [9], 21.1 nM (active); in experiment [15], 3.8 nM (active); in experiment [10] it was 3.3 nM (active).
For `C=CCc1ccc(O)c(OC)c1`, the Potency entry in experiment [14], in experiment [1], in [8], in experiment [9], in experiment [16] and in [15] was “inactive” throughout. In addition, the Potency entry in experiment [10], in experiment [17], in experiment [11], in experiment [12], in [13] and in experiment [18] was “inactive” in each case. Moreover, the call in experiment [2], in [3] and in [7] was inactive. In addition, the max response in experiment [4] was -0.0642%; in [5], 3.55%; in experiment [6], 3.27%.
With `CCOc1ccc(Cc2nccc3cc(OCC)c(OCC)cc23)cc1OCC`, the Potency in [2] was 15000 nM (active); in experiment [3], 7500 nM (active); in experiment [15], 16800 nM (active). Further, the max response in experiment [4] was -22.8%; in experiment [5] it was 1.15%; in experiment [6], -24.3%. Moreover, the Potency result in [9] and in [12] was “inactive” in each case.
As for `CC(C)(C(=O)c1cccnc1)c1cccnc1`, the Potency entry in experiment [14], in experiment [1], in [8], in experiment [9], in [16] and in experiment [15] was “inactive” in each case. Further, the Potency result in experiment [10], in experiment [17], in [11], in experiment [12], in experiment [13] and in experiment [18] was “inactive” throughout. For the same molecule, the max response in [2] was -2.01%; in experiment [4] it was 3.03%; in experiment [5] it was 11%. Also, the molecule was called inactive in experiment [3], in experiment [6], in experiment [7] and in experiment [19].
Regarding `CCCCCCCCCCCCCCCCCC(=O)OCC(O)CO` (configuration not stated), the Potency entry in experiment [14], in experiment [1], in experiment [8], in experiment [9], in experiment [16] and in experiment [15] was “inactive” in each case. Also, the Potency entry in experiment [10], in experiment [17], in experiment [11], in experiment [12], in experiment [13] and in experiment [18] was “inactive” throughout. In addition, the molecule was called inactive in experiment [2]. The max response in experiment [3] is -6.82%; in [4], 4.32%; in experiment [5], -3.37%; in experiment [6], 1.82%.
As for `NC[C@H]1O[C@H](O[C@H]2[C@H](O[C@@H]3O[C@H](CO)[C@@H](O)[C@H]3O)C(O)[C@H](N)C[C@@H]2N)[C@H](N)[C@@H](O)[C@@H]1O` (some centres not stated), the max response is -0.227% in experiment [2], 0.11% in experiment [3], -0.678% in experiment [4] and -2.19% in experiment [5]. For the same molecule, the call in experiment [6] was inactive. Also, the activity change, negative = cytotoxicity is 8.98% [at 9.22 µM] in experiment [8]; 5.57% [at 9.22 µM] in experiment [9]; 2.77% [at 9.22 µM] in experiment [16]; -8.12% [at 9.22 µM] in experiment [15]; 20% [at 9.22 µM] in experiment [10]; 13.9% [at 9.22 µM] in experiment [17]. Also, the activity change, negative = cytotoxicity in experiment [11] is 11.5% [at 11.6 µM]; in experiment [12], -25.7% [at 11.6 µM]; in experiment [13] it was 15.2% [at 11.6 µM]; in experiment [18], -3.21% [at 11.6 µM]. For the same molecule, the outcome in [19] was “inactive [at 9.27 µM]”.
Consider `CN(C)CC/C=C1/c2ccccc2COc2ccc(CC(=O)O)cc21`, for which the max response in experiment [2] was 2.78%; in experiment [3], 1.17%; in experiment [4], -4.81%; in experiment [5], -7.2%; in [6], -1.64%. For the same molecule, the Potency result in experiment [8], in [9], in experiment [16], in experiment [15], in experiment [10] and in experiment [17] was “inactive” each time. The Potency entry in experiment [11], in experiment [13] and in [18] was “inactive” each time.
In the case of `COC(=O)C1=C(C)NC(C)=C(C(=O)O[C@@H]2CCCN(Cc3ccccc3)C2)[C@@H]1c1cccc([N+](=O)[O-])c1`, the Potency is 15000 nM (active) in experiment [2]; 11.9 µM (active) and 8.2 µM (active) in experiment [3]; 26600 nM (active) in experiment [17]. Also, the max response was -9.72% in experiment [4]; 7.74% in experiment [5]; -11.8% and -29.4% in [6]. In addition, the Potency result in experiment [8], in [9], in experiment [16], in experiment [11], in [12] and in experiment [13] was “inactive” each time. Moreover, the Potency entry in [18] is “inactive”.
`Cc1cc(=O)n(-c2ccccc2)n1C`: the Potency entry in experiment [14], in [1], in experiment [8], in experiment [9], in experiment [16] and in experiment [15] was “inactive” each time. The Potency entry in [10], in experiment [17], in experiment [11], in [12], in [13] and in experiment [18] was “inactive” each time. In addition, the max response in experiment [2] was 2.86%; in experiment [3], -47.4%; in [4], -15.6%; in experiment [5], 3.76%; in [6] it was -41.4%.
For the molecule `CCn1cc(C(=O)O)c(=O)c2cnc(N3CCCC3)nc21`, the Potency result in experiment [14] and in [1] was “inactive” each time. For the same molecule, the max response in experiment [2] was 4.85%; in experiment [3], 1.04%; in experiment [4], -10.2%; in experiment [5], 8.93%; in experiment [6], -2.06%. Also, the activity change, negative = cytotoxicity in experiment [8] was 5.05% [at 9.22 µM]; in experiment [9], -5.4% [at 9.22 µM]; in [16] it was 1.32% [at 9.22 µM]; in [15], 14.9% [at 9.22 µM]; in experiment [10], 12.1% [at 9.22 µM]; in experiment [17] it was 0.34% [at 9.22 µM]. Moreover, the activity change, negative = cytotoxicity was -2.2% [at 11.6 µM] in experiment [11], -1.93% [at 11.6 µM] in experiment [12], 15.2% [at 11.6 µM] in experiment [13] and 0.873% [at 11.6 µM] in [18].
